Screening data from PubChem.
This is a sample that favours compounds with a hit; in the whole collection about 12% have one here.
PI5P4Ka inh: blocks human PI5P4K alpha kinase activity | P48426 | PI5P4Kalpha enzyme, ADP-Glo luminescence, 60 min; hits give low values | max response, % | hit rate 1.2% among 330,000; active = max response of -50% or lower; inconclusive = between -30% and -50%; inactive = -30% or higher; also: value at the top dose of about 77 µM
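qHTS, 1536-well: enzyme/substrate mix, compound by pin tool, 5 microM ATP final; RT 60 min; ADP-Glo reagents 1 (45 min) then 2 (30 min); luminescence.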
BAZ2B inh: inhibitors of human BAZ2B bromodomain | Q9UIF8 | AlphaScreen BAZ2B-H3K14Ac peptide displacement | Potency, µM (highest dose often 114 µM), usual class: inhibitors | hit rate 4.4% among 360,000 | AID 504333; also: nearly all actives have a fitted effect of over 60% in size
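BAZ2B (50 nM) with biotin-H3(5-23)K14Ac peptide (50 nM) in PBS pH 7.4, 0.01% Tween-20, preformed 30 min, then compound 30 min at room temperature; top concentration 110uM. AlphaScreen streptavidin donor/nickel chelate acceptor beads (10 ug/mL final), 20 min dark, signal read.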
JMJD2A Tudor inh: inhibitors of human JMJD2A Tudor domain; O75164; AlphaScreen JMJD2A-Tudor / H3K4me3 peptide binding; AID 504339; hit rate 4.4% among 390,000; Potency, µM (doses to about 114 µM), hits mostly inhibitors; also: nearly all actives have a fitted effect of over 50% in size
G9a inh: blocks human histone lysine methyltransferase G9a. Q96KQ7. G9a H3K9 monomethylation, AlphaScreen, 2 h. Potency, µM (top dose mostly 102 µM), usual class: inhibitors. hit rate 8.8% among 350,000. AID 504332; also: nearly all actives have a fitted effect of over 75% in size
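Chemiluminescent proximity detection of H3K9 monomethylation, read after 10 min bead incubation in the dark. Reaction: 20 nM G9a, 500 nM biotin-H3K9 peptide, 20 uM SAM cofactor, 2 h, room temperature, following 15 min enzyme-compound preincubation.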
HP1b chromo inh: blocks HP1-beta chromodomain binding to methylated histone tails. AlphaScreen HP1-beta / biotin-H3K9me3 peptide binding. Potency, µM (titrated, usually from 114 µM), hits mostly inhibitors. P83916. AID 540317. hit rate 0.56% among 390,000; also: nearly all actives have a fitted effect of over 70% in size
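Compound inhibition of the preformed complex between 50 nM HP1-beta and 50 nM biotinylated H3K9me3 peptide was read by AlphaScreen. Buffer was PBS pH 7.4 with 0.01% Tween-20. Incubations ran 30 min at room temperature, with 10 ug/mL donor/acceptor beads.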
PLK1 PBD block: PLK1 (human) polo-box domain binding inhibition; P53350; Plk1 PBD binding of FITC phosphopeptide, fluorescence polarization; hit rate 2.8% among 360,000; AID 720504; Potency, µM, actives largely listed as inhibitors; also: series mostly up to about 57 µM; nearly all actives have a fitted effect of over 65% in size
Target sequence (P53350 whole entry, looked up, the tested form may be a part): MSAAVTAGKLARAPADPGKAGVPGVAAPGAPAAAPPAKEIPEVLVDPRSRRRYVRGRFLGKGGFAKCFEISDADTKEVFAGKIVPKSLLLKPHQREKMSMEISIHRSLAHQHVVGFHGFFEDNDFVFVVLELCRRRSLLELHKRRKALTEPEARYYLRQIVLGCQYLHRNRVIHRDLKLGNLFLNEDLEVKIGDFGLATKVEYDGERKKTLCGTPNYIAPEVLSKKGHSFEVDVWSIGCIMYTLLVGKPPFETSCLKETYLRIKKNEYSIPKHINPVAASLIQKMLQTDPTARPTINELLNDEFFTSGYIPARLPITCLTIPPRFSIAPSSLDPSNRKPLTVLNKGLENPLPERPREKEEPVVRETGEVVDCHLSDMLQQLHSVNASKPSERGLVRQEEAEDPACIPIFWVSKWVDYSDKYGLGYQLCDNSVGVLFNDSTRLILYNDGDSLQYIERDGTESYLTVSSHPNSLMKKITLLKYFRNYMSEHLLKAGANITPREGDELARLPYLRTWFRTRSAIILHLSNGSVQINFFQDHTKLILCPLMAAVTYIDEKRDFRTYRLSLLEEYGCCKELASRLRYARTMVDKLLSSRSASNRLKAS
A number is an active result; n = inactive; u = inconclusive; x = no result given; [ ] = remark or other dose. Unless noted, calls follow the shape of the dose curve; as a rule, active = well fitted curve in the direction sought with a large enough effect; inconclusive = small, poorly fitted or top-dose-only effect, or another doubt; inactive = no such curve, though single readings can be large; an effect the other way counts as inactive or inconclusive.

SMILES	PI5P4Ka inh	BAZ2B inh	JMJD2A Tudor inh	G9a inh	HP1b chromo inh	PLK1 PBD block
COc1ccc(Nc2cc(C(=O)NCc3ccco3)c3ccccc3n2)c(OC)c1	n	50µM	u	u	n	n
COc1ccc(O)c(/C=N/NC(=S)Nc2cccnc2)c1	n	x	25.1µM	u	n	n
O=C(NCCc1ccccc1)C1CCCN1S(=O)(=O)c1cccc2nsnc12 (centres undefined)	n	n	n	n	n	n
CCOC(=O)N1CCN(C(=O)CSc2nnc3[nH]c(=O)c(C)c(C)n23)CC1	n	n	n	14.1µM	n	n
O=C(NC(=S)NCCc1ccc(Cl)cc1)c1ccco1	n	n	n	n	n	29.9µM
O=C(CN1CCN(c2ccccn2)CC1)NCCc1ccccc1	n	n	n[11.4 µM]	n	n	n
O=C(CC1C(=O)NCCN1Cc1ccc(F)cc1)NCCOc1cccnc1 (centres undefined)	n	n	n	x	n	n
C=CCSc1nnc(C)c(/C=C/Nc2ccc(Cl)cc2)n1	u	n	40µM	u	n	u
O=C(NCc1ccccc1)[C@@H]1C[C@H]1[C@@H](NP(=O)(c1ccccc1)c1ccccc1)c1ccccc1	n	n	n	n	n	n
CC[C@H](C)[C@@H]1NC(=O)c2cc([N+](=O)[O-])cc(I)c2SC[C@@H](C(N)=O)NC(=O)[C@H](CCCCN)NC1=O	n	70.8µM	u	8.91µM	n	n
Cc1cc2nccnc2cc1C	n	x	n	x	n	n
CCOc1ccc(S(=O)(=O)NCCc2sc3nc(-c4ccc(C)cc4)nn3c2C)cc1	x	n	n	n	n	x
Cc1oc(-c2cccc(Br)c2)nc1CSc1nc2ncccc2[nH]1	x	n	n	u	n	x
COc1ccc(C2=NN(c3ccccc3)C(=O)/C2=C\c2ccc(O)c(OC)c2)cc1	n	25µM	16µM	16µM	16µM	u
COc1ccccc1/C=C1/SC(=S)N(CCC(=O)Nc2cccnc2)C1=O	n	n	u	n	n	n
CCCCNC(=S)N/N=C/c1cccc(OCC)c1O	n	n	n	x	n	n
C=CCn1c(SCC(=O)Nc2ccc3c(c2)OCO3)nnc1-c1ccccc1OC	n	n	n	n	n	n
CC1CCC(NS(=O)(=O)c2ccc(Cl)nc2)CC1 (centres undefined)	n	n	n	50.1µM	n	n
COc1ccc(-c2ccccc2)cc1NCc1ccc(OC)c(OC)c1	n	40µM	40µM	10µM	u	n
Cc1cc(C(=O)N2CCCC(N3CCN(c4ccccc4C)CC3)C2)no1 (centres undefined)	n	x	x	x	x	n
CCOC(=O)C1CCN(Cc2ccc(F)cc2)CC1	x	n	4µM	u	u	n
COCCNC(=O)C1(C)CCCN(Cc2c(C)nn(-c3ccccc3)c2C)C1 (centres undefined)	n	x	x	x	x	n
NNc1nnc(-c2ccccc2)c(-c2ccccc2)n1	x	79.4µM	u	u	n	n
CC(C)c1ccc(NC(=O)C2CCCN(S(=O)(=O)c3cccc4cccnc34)C2)cc1 (centres undefined)	x	n	n	n	n	x
CCC1(c2ccc(C)cc2)NC(=O)N(C(C)C(=O)Nc2ccc(N3CCOCC3)cc2)C1=O (centres undefined)	n	n	n	n[12.7 µM]	n	n
SMILES	PI5P4Ka inh	BAZ2B inh	JMJD2A Tudor inh	G9a inh	HP1b chromo inh	PLK1 PBD block
Cc1ccc(Cl)cc1Nc1nc(N2CCOCC2)nc(N2CCOCC2)n1	n	u	n	n	n	n
Cc1c(O)ccc(C(=O)CN2CCN(Cc3ccccc3)CC2)c1O	n	n	n	79µM	n	n
CCOC(=O)C(C)CC(C)C(=O)N1CCOCCOCCN(C(=O)C(C)CC(C)C(=O)OCC)CCOCC1 (centres undefined)	n	n	n	n	n	n
CC(C)c1ccc(C2Sc3ccccc3NC3=C2C(=O)c2ccccc23)cc1 (centres undefined)	x	8.9µM	11µM	u	u	x
CCN(CC(=O)Nc1ccccc1OC)C(=O)c1ccc(N(C)S(=O)(=O)c2ccc(C)cc2)cc1	n	n	n	n	n	n
COc1ccc(Cc2nnc(NN)[nH]c2=O)cc1OC	n	4µM	2.5µM	n	n	n
COCCCN1C(=O)C(=O)/C(=C(/O)c2ccc(C)cc2)C1c1ccccc1 (centres undefined)	n	n	u	50.1µM	n	n
O=C(NNC(=O)c1ccc(Br)cc1)c1ccncc1	n	n	n	n[0.501 µM]	n	n
